From PubChem BioAssay (NCI) come the findings set out here.

What all share (test): NCI-60 one-dose screen, 48 h (100 = growth as untreated, 0 = no growth, -100 = all killed)
Common to all, as to conditions: 10 µM unless noted

The subject of assay [1] is RPMI-8226 leukemia.
Assay [2] deals with OVCAR-8 ovarian.
For assay [3], the system named is OVCAR-5 ovarian.
For assay [4], the system named is OVCAR-4 ovarian.
In assay [5] the test system is SK-OV-3 ovarian.
For assay [6], the system named is IGROV1 ovarian.
Assay [7] has as its system OVCAR-3 ovarian.
The subject of assay [8] is HS 578T breast.
For assay [9], the system named is NCI/ADR-RES ovarian.
The test system of assay [10] is T-47D breast.

About 83,000 compounds went through this panel and 20% of them were active in at least one assay; those are over-represented in the sample as a whole.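 Step 1: grow cells in 96-well plates. Step 2: add test compound at a single concentration. Step 3: incubate 48 h. Step 4: record percent growth.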 Values without a mark were called inactive. The source made the active and inactive calls. Rule for the calls: active = growth percent below 10; inactive = the rest.

On to `Nc1c(C(=O)c2ccccc2)sc2nc(-c3cc4ccccc4o3)cc(-c3ccc(Cl)cc3)c12`, for which the growth is 82.7% in assay [1]; 95.8% in assay [2]; 107% in assay [3]; 98.3% in assay [4]; 106% in assay [5]; 55.8% in [6]. For the same molecule, the growth in assay [7] was 85.1%; in [8], 136%; in assay [9], 108%; in assay [10], 90%.

`COc1ccc2c(c1)Oc1nc(N)c(C#N)c(N)c1C2Sc1ccc(O)cc1` (stereo not given): the growth was 53.4% in assay [1]; 102% in assay [2]; 118% in assay [3]; 88.8% in [4]; 104% in assay [5]; 62% in assay [6]. Besides, the growth in assay [7] is 79.7%; in assay [8], 109%; in assay [9], 106%; in assay [10], 50.7%.

Regarding `COc1ccc(-c2cc(-c3nnc(SCC(=O)Nc4ccc(C(C)=O)cc4)o3)c3ccccc3n2)cc1`, the growth in [1] was -19.8% (active); in assay [2] it was -21% (active); in assay [3], 71.4%; in assay [4], -49.6% (active); in [5] it was 17.8%; in assay [6], 9.74% (active). Further, the growth in assay [7] was -20.6% (active); in assay [8], -8.38% (active); in assay [9] it was 6.03% (active); in assay [10], 0.593% (active).

In the case of `N#Cc1c(-c2ccc(F)cc2)c(C#N)c2c(C#N)c(N)nn2c1N`, the growth is 104% in [1]; 103% in [2]; 96.1% in [3]; 100% in assay [4]; 82.2% in assay [5]; 80.9% in [6]. Further, the growth in [7] is 98.7%; in [8], 98%; in assay [9] it was 99.9%; in assay [10], 66.4%.

With `COc1cc(C2=NN(C=O)C(c3cccc(Nc4ccnc5cc(C(F)(F)F)ccc45)c3)C2)cc(OC)c1OC` (stereo not given), the growth in assay [1] is 27%; in assay [2], 61.9%; in assay [3], 102%; in assay [4], 59.1%; in [5], 81.6%; in assay [6], 67.3%. In addition, the growth in [7] was 54.6%; in assay [8] it was 87.5%; in assay [9], 55.3%; in [10], 43.6%.

Take `CN(C)CCCn1c2c(c3cc(-c4ccco4)ccc3c1=O)C(=O)c1ccccc1-2`: the growth in [1] is 46.3%; in assay [2] it was 48%; in [3], 104%; in assay [4], 53%; in assay [5], 93.1%; in assay [6], 52.2%. Also, the growth in assay [7] is 72%; in [8], 79.9%; in assay [9], 53.6%; in assay [10], 49.2%.

Turning to `COc1cc(N=Nc2cc(S(=O)(=O)O)cc3cc(S(=O)(=O)O)cc(O)c23)c(C)cc1N=Nc1c(S(=O)(=O)O)cc2cc(Nc3ccccc3)ccc2c1O`, the growth was 103% in assay [1]; 106% in assay [2]; 111% in [3]; 97.8% in assay [4]; 102% in assay [5]; 96.6% in assay [6]. The growth in assay [7] is 97.2%; in assay [8] it was 108%; in [9], 110%; in assay [10], 93.4%.

In the case of `CCOC(=O)c1ccc(Nc2ncnc3ccc(NC(=O)c4ccccc4)cc23)cc1`, the growth is 69.2% in [1]; 86.7% in assay [2]; 96.2% in assay [3]; 89.2% in assay [4]; 100% in [5]; 103% in assay [6]. For the same molecule, the growth in assay [7] is 94.4%; in assay [8] it was -95% (active); in assay [9] it was 86.8%; in assay [10] it was 65.6%.

For the molecule `COC(=O)/C=C1\SC(=Nc2cccc(OC)c2)N(CCc2c[nH]c3ccccc23)C1=O`, the growth is 19.6% in assay [1]; 52.3% in assay [2]; 96% in assay [3]; 69.7% in [4]; 72.4% in [5]; 71.7% in assay [6]. For the same molecule, the growth in [7] is 57%; in assay [8], 81%; in assay [9], 62.9%; in [10], 46.1%.

As for `Cc1ccc(C2=N[C@H]3CCC[C@@H]3N(c3ccccc3)C(C(Cl)Cl)=N2)cc1`, the growth was 111% in assay [1]; 113% in assay [2]; 91.3% in [3]; 96.9% in assay [4]; 111% in assay [5]; 98.7% in assay [6]. The growth in [7] is 103%; in [8], 100%; in assay [9], 97.9%; in [10], 106%.

As for `CC(=O)c1cnc(-c2ccccc2)nc1CBr`, the growth is 37.7% in assay [1]; 89.3% in [2]; 96.3% in assay [3]; 79.7% in assay [4]; 105% in [5]; 89.2% in assay [6]. In addition, the growth in assay [7] was 30.1%; in assay [8], 89%; in assay [9], 92.2%; in [10] it was 38.5%.

With `COc1ccc2nc(-c3ccc(OC)c(OC)c3)cc(-c3nnc(SCC(=O)Nc4ccc(C(C)=O)cc4)o3)c2c1`, the growth was 90.8% in assay [1]; 102% in [2]; 109% in [3]; 106% in [4]; 109% in assay [5]; 113% in assay [6]. Moreover, the growth in [7] is 111%; in [8], 97.3%; in assay [9], 108%; in assay [10], 94.6%.

On to `CC(C)(C#N)c1cc(F)cc(C(=O)Nc2cc(Nc3ncccc3-c3ncnc4nc[nH]c34)ccc2F)c1`, for which the growth in assay [1] was 23.7%; in assay [2], 41.1%; in assay [3], 37%; in [4] it was 70.3%; in assay [5], 63.7%; in [6] it was 15.4%. Moreover, the growth is 55.2% in [7], 39.9% in [8], 37.1% in [9] and 42.8% in assay [10].

Regarding `O=C(NC[C@H](O)CN1CCc2ccccc2C1)c1cc(NC2COC2)ncn1`, the growth was 107% in assay [1]; 97.3% in assay [2]; 96.4% in assay [3]; 91.5% in [4]; 107% in assay [5]; 76.9% in assay [6]. For the same molecule, the growth in assay [7] is 104%; in [8] it was 122%; in assay [9], 98.4%; in [10] it was 83.4%.
